Most compounds without a hit are left out; they make up all but 17% or so of the library.
ClpP mod = qHTS Assay for Activators of ClpP; purified B. subtilis ClpP, FRET peptide cleavage, 20 min; Potency, µM (titrated, usually from 57.5 µM), for inactives: top-dose activity change, negative = active; 340,000 tested, 1.9% active; AID 651965, 2013; active means well fitted falling curve with a large enough effect; inconclusive means small, poorly fitted or top-dose-only effect; inactive means no such curve, though single readings can be large or run the other way; further: the source files actives as falling curves though it sought activators and does not explain the sign; nearly all actives have a fitted effect of over 65% in size
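Buffer: 100 mM Tris/HCl pH8, 100 mM KCl, 0.05% low protease BSA, 2.5% glycerol, 0.01% Tween-20. ClpP 10 microg/mL final; 20 min RT; delta FRET normalized to ADEP and DMSO controls.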
TDP1 inh = blocks human tyrosyl-DNA phosphodiesterase 1; Potency, µM (series often up to 130 µM), for inactives: at the highest dose activity change, negative = inhibition, actives largely listed as inhibitors; recombinant TDP1, AlphaScreen DNA substrate cleavage; 350,000 tested, 0.28% active; further: on the % scale 0 is the no-effect control and ±100 the full control effect; nearly all actives have a fitted effect of over 40% in size
Target sequence (Q9NUW8 whole entry, looked up): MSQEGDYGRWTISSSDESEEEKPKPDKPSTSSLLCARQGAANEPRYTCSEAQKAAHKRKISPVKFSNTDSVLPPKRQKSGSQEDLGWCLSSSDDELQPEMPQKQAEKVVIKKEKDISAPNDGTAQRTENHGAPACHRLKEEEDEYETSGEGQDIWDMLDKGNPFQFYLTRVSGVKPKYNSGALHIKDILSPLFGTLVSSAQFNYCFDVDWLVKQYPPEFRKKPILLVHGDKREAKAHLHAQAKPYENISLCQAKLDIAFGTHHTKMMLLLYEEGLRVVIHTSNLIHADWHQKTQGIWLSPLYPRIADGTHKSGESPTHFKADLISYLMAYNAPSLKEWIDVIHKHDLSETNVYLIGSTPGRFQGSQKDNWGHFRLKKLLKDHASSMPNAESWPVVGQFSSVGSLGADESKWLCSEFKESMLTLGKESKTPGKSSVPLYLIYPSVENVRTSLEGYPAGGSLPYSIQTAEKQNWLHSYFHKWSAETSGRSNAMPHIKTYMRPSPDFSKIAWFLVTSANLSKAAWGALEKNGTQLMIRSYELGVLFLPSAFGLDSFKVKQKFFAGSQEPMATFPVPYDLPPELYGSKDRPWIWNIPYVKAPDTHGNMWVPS
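Here, a 5' biotin and 3' phosphotyrosine-FITC DNA oligonucleotide reports Tdp1 activity: intact substrate bridges AlphaScreen beads, while cleavage leaves a 3' phosphate and drops signal. All incubations at room temperature.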
TDP1 cell CPT = growth inhibition of DT40 Tdp1-/-;hTDP1 cells with camptothecin (screen for TDP1 inhibitors); Potency, µM (highest dose often 46.2 µM), for inactives: at the top dose activity change, negative = growth inhibition, hits mostly inhibitors; chicken DT40 Tdp1-/-;hTDP1 cells + 20 nM CPT, ATP luminescence, 48 h; 420,000 tested, 12% active; AID 686979; further: on the % scale 0 is the no-effect control and ±100 the full control effect; nearly all actives have a fitted effect of over 55% in size
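Chicken DT40 Tdp1-/- cells complemented with human TDP1, 400 cells/well, exposed to compounds plus 20 nM camptothecin for at least 48 h at 37 C; viability read as ATP content by CellTiter-Glo luminescence.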
TDP1 cell noCPT = qHTS for Inhibitors of human tyrosyl-DNA phosphodiesterase 1 (TDP1): qHTS in cells in absence of CPT; Potency, µM (doses to about 46.2 µM), for inactives: top-dose activity change, negative = growth inhibition, most hits filed as inhibitors; 420,000 tested, 15% active; DT40 Tdp1-/- hTDP1 cells, no CPT, ATP luminescence, 48 h; further: on the % scale 0 is the no-effect control and ±100 the full control effect; nearly all actives have a fitted effect of over 55% in size
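DT40 Tdp1-/-;hTDP1 cells, no CPT (DMSO vehicle only), 400 cells/well; compounds pin-transferred; ≥48 hr, 37 °C; CellTiter-Glo 30 min RT dark, luminescence read.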
Numbers without * were called inactive; ? = inconclusive; . = no result shown. Unless noted, the call rests on the fitted dose curve; in most records, active means well fitted curve in the direction sought with a large enough effect; inconclusive means small, poorly fitted or top-dose-only effect, or another doubt; inactive means no such curve, though single readings can be large; an effect the other way counts as inactive or inconclusive. Potency means the concentration at half of the fitted maximal effect.

SMILES	ClpP mod	TDP1 inh	TDP1 cell CPT	TDP1 cell noCPT
O=C(CSc1nnc(-c2ccccc2)c(-c2ccccc2)n1)N1CCc2ccccc21	-1%	6%	16µM*	?
Cc1ccc(C)c(N2CC(C(=O)Nc3cc(C)on3)CC2=O)c1 (stereo not given)	.	.	28%	8%
CCOc1ccc2oc(=O)cc(C)c2c1	32µM*	-1%	3%	-17%
CC(=O)OC1CC[C@@]2(C)C(CCC3C2CC(=O)[C@@]2(C)C3CC3CC(C)=CC(=O)C32)C1 (stereo not given in full)	-1%	.	18µM*	15µM*
O=C1C=CC(=O)C(C2=C3C(=O)N(CCc4ccccc4)CC(=O)N3CCC2)=C1	2%	3%	1.3µM*	1.3µM*
CC(=O)c1ccc2c(c1)C1C=CCC1C(c1ccncc1)N2 (stereo not given)	-6%	7%	-18%	?
CCc1ccc(CNC(=O)C2Cc3cc(S(=O)(=O)N4CCCCCC4)ccc3N2C(C)=O)cc1 (stereo not given)	1%	6%	23µM*	?
Cc1cc(NC(=O)C2CC(=O)N(c3cccc(Cl)c3)C2)no1 (stereo not given)	.	11%	-10%	-11%
O=C(c1ccc(Cl)cc1)c1ccc(OCC(O)CN2CCOCC2)cc1 (stereo not given)	1%	4%	23µM*	16µM*
Cn1nccc1/C=C(/C#N)S(=O)(=O)c1ccccc1	-1%	7%	23µM*	?
CC(=O)C1(C)CC2=C(CCCC2(C)C)CC1C (stereo not given)	.	17%	.	.
OCCc1c[nH]c2ccccc12	-10%	.	2%	10%
COCC(C)N1CCC(n2nccc2NC(=O)CCCc2ccccc2)CC1 (stereo not given)	1%	0%	-18%	8%
COC(=O)Nc1ccc(S(=O)(=O)NNC(=O)c2c(O)c3ccccc3[nH]c2=O)cc1	-5%	.	?	23µM*
Cc1cccc(NC(=O)c2ccc(S(=O)(=O)N3CCCCC3)cc2)n1	-3%	.	-28%	-26%
CSc1ncccc1C(=O)N1CCCC(N2CCN(c3ccccc3C)CC2)C1 (stereo not given)	0%	.	16µM*	9.2µM*
CN(c1ccccc1)S(=O)(=O)c1cccc(C(=O)NNC(=O)c2ccccc2)c1	0%	-3%	16µM*	16µM*
Cc1ccc(NC(=S)/N=C(\N)Nc2nc(C)c3cc(C)c(C)cc3n2)cc1C	.	2%	?	?
CCN(CC)CC(O)COC(c1ccccc1)c1ccccc1 (stereo not given)	0%	.	-29%	14%
O=C(CSc1nnc(COc2ccc(F)cc2)o1)N1c2ccccc2CCc2ccccc21	2%	6%	?	16µM*
Cc1cccn2c(=O)cc(CSc3nnc(NC(=O)C(C)C)s3)nc12	-5%	3%	-4%	-14%
CC(C)NC(=NCc1ccc(Cl)cc1Cl)Nc1ccccc1	2%	.	13µM*	5.2µM*
c1ccc(CN2CCN(c3nc(NCc4ccco4)c4ccccc4n3)CC2)cc1	-15%	4%	?	23µM*
CCOC(=O)c1cccc(NC(=O)CCc2c(C)nn(-c3ccc(N4CCOCC4)nn3)c2C)c1	-3%	3%	29µM*	?
COc1cccc(-c2nnc(-c3ccc(C(F)(F)F)cc3)o2)c1	-26%	.	?	?
CN(C(=O)c1cccc(NC(=O)Cc2ccc(NC(=O)C3CCN(C(=O)C4CC4)CC3)cc2)c1)C1CCC1	2%	.	-6%	-23%
Cc1ccc(S(=O)(=O)OCCC2=CC(=O)CCN2Cc2ccccc2)cc1	2%	0%	16µM*	?
CC1CC(C)CN(c2oc(-c3ccco3)nc2C#N)C1 (stereo not given)	11%	6%	18µM*	21µM*
Cc1ccc2nc(NCCN)c3ncc(C)n3c2c1	.	6%	.	.
Cc1ccc2nc3sc(C(=O)Nc4ccc(F)cc4)cc3cc2c1	-8%	10µM*	?	?

Assay outcomes: PubChem, National Center for Advancing Translational Sciences (NCATS)
